From publication PMC5540273 (PLoS ONE, 2017)

Assays:
Conditions in all cases: concentration: 1 μM, replicates: in singlicate; n = 1
HIPK4 = tested on: HIPK4
HPK1 = tested on: HPK1
HUNK = tested on: HUNK
ICK = tested on: ICK
IGF1R = tested on: IGF1R
IKK-alpha = tested on: T1, IKK-alpha
T1 construct: gene CHUK

IKK-beta = tested on: T2, IKK-beta
T2 construct: gene IKBKB

IKK-epsilon = tested on: T3, IKK-epsilon
T3 construct: gene IKBKE

INSRR = tested on: INSRR
INSR = tested on: INSR
IRAK1 = tested on: IRAK1
IRAK3 = tested on: IRAK3
IRAK4 = tested on: IRAK4
ITK = tested on: ITK
[1] = tested on: JAK1(JH1domain-catalytic)
[2] = tested on: JAK1(JH2domain-pseudokinase)
[3] = tested on: JAK2(JH1domain-catalytic)
[4] = tested on: JAK3(JH1domain-catalytic)
JNK1 = tested on: T4, JNK1
T4 construct: gene MAPK8

JNK2 = tested on: T5, JNK2
T5 construct: gene MAPK9
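Also: KINOMEscan kinase panel screen.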

| SMILES | %Inh (HIPK4) [%] | %Inh (HPK1) [%] | %Inh (HUNK) [%] | %Inh (ICK) [%] | %Inh (IGF1R) [%] | %Inh (IKK-alpha) [%] | %Inh (IKK-beta) [%] | %Inh (IKK-epsilon) [%] | %Inh (INSRR) [%] | %Inh (INSR) [%] | %Inh (IRAK1) [%] | %Inh (IRAK3) [%] | %Inh (IRAK4) [%] | %Inh (ITK) [%] | %Inh [1] [%] | %Inh [2] [%] | %Inh [3] [%] | %Inh [4] [%] | %Inh (JNK1) [%] | %Inh (JNK2) [%] |
| --- | --- | --- | --- | --- | --- | --- | --- | --- | --- | --- | --- | --- | --- | --- | --- | --- | --- | --- | --- | --- |
| O=C1NC(=O)C(c2ccc(Cl)cc2)=C1Nc1cccc(Cl)c1 [SB-317651] | 0 | 12 | 0 | 28 | 0 | 0 | 0 | 0 | 0 | 11 | 0 | 0 | 0 | 5 | 26 | 0 | 11 | 0 | 61 | 56 |
| COc1ccc(-c2coc3ccc(-c4nnc(C)o4)cc23)cc1 | 8 | 0 | 0 | 0 | 12 | 0 | 0 | 0 | 0 | 14 | 0 | 0 | 9 | 0 | 15 | 0 | 3 | 0 | 0 | 0 |
| CC[C@@H]1CO[C@H](C(=O)Nc2ccccc2)CN1c1cc(-c2ccc3c(N)n[nH]c3c2)nc(NC)n1 [GSK2376236] | 0 | 15 | 0 | 0 | 0 | 0 | 1 | 6 | 0 | 10 | 0 | 5 | 0 | 3 | 11 | 0 | 0 | 0 | 0 | 17 |
| Cc1ccc(NC(=O)Nc2ccccc2)cc1-c1ccc(C(=O)Nc2ccncc2)cc1 [GSK1398471] | 10 | 37 | 22 | 2 | 11 | 0 | 0 | 5 | 0 | 3 | 0 | 0 | 0 | 8 | 31 | 0 | 0 | 0 | 11 | 29 |
| c1ccc(-c2ccnc3[nH]ccc23)cc1 [SB-693578] | 0 | 48 | 2 | 13 | 14 | 47 | 64 | 0 | 0 | 5 | 64 | 0 | 43 | 18 | 1 | 2 | 69 | 76 | 32 | 0 |
| COC(=O)c1cccc(NC(=O)NC2CCN(c3ccnc(Nc4ccc(OC)cc4)n3)C2)c1 (stereo not drawn) [GSK1379746] | 0 | 41 | 0 | 12 | 1 | 44 | 18 | 29 | 0 | 0 | 35 | 0 | 23 | 13 | 14 | 0 | 2 | 0 | 37 | 0 |
| O=C1NC(=O)C(c2ccc(Cl)cc2)=C1Nc1ccc(O)cc1 [SB-340867] | 0 | 35 | 0 | 0 | 0 | 0 | 0 | 0 | 0 | 0 | 0 | 0 | 0 | 0 | 0 | 0 | 14 | 0 | 3 | 0 |
| CCn1c(-c2c(N)noc2C)nc2cnccc21 [SB-737856] | 0 | 41 | 0 | 4 | 0 | 7 | 0 | 0 | 0 | 0 | 15 | 29 | 34 | 16 | 8 | 0 | 11 | 0 | 15 | 23 |
| Cc1ccccc1Cn1ccn2c(=O)cc(N3CCOCC3)nc12 [GSK2269905] | 0 | 32 | 7 | 0 | 2 | 0 | 12 | 0 | 0 | 17 | 0 | 0 | 13 | 20 | 0 | 0 | 0 | 0 | 21 | 20 |
| O=c1cc(N2CCOCC2)nc2n(Cc3ccccc3F)ccn12 [GSK2297428] | 0 | 34 | 0 | 0 | 7 | 0 | 0 | 0 | 0 | 0 | 0 | 0 | 0 | 15 | 10 | 0 | 0 | 0 | 1 | 11 |
| Cn1cnc2c(N)ncnc21 [SKF-97623] | 0 | 33 | 17 | 0 | 46 | 0 | 0 | 0 | 0 | 0 | 0 | 0 | 0 | 7 | 19 | 0 | 0 | 6 | 1 | 0 |
| Cc1ccccc1-c1cc(-c2c[nH]nc2-c2ccccn2)ccn1 [GW680061] | 0 | 32 | 27 | 0 | 2 | 46 | 38 | 0 | 0 | 28 | 28 | 2 | 4 | 12 | 4 | 0 | 12 | 0 | 38 | 30 |
| Cc1ccc(NC(=O)c2ccc(Cl)cc2)cc1-c1ccc(C(=O)Nc2ccncc2)cc1 [GSK1398467] | 0 | 36 | 8 | 0 | 11 | 12 | 6 | 15 | 0 | 0 | 30 | 3 | 14 | 8 | 0 | 0 | 0 | 0 | 19 | 15 |
| O=C(Nc1n[nH]c2nc(-c3cccs3)c(Br)cc12)C1CC1 [SB-735297] | 10 | 16 | 0 | 24 | 0 | 0 | 9 | 0 | 0 | 0 | 0 | 0 | 0 | 0 | 13 | 21 | 20 | 0 | 40 | 15 |
| CNc1nc(-c2ccc3c(N)n[nH]c3c2)cc(N2C[C@@H](C(=O)NC3CCCCC3)OC[C@H]2C)n1 [GSK2375584] | 0 | 14 | 21 | 12 | 8 | 0 | 0 | 30 | 0 | 6 | 21 | 0 | 0 | 10 | 11 | 0 | 0 | 0 | 3 | 0 |
| COc1cccc(NC(=O)Nc2ccc(C)c(-c3ccc(C(=O)Nc4ccncc4)cc3)c2)c1 [GSK1398474] | 27 | 78 | 2 | 17 | 12 | 0 | 84 | 22 | 0 | 0 | 0 | 7 | 1 | 11 | 20 | 0 | 0 | 0 | 8 | 39 |
| CCn1c(-c2ccccc2)nc2cnccc21 [SB-733416] | 0 | 48 | 0 | 46 | 7 | 37 | 43 | 19 | 2 | 4 | 45 | 4 | 38 | 1 | 0 | 0 | 30 | 0 | 21 | 3 |
| CC(C)c1ccc(O)cc1Nc1ccnc2ccc(C(F)(F)F)cc12 [GW482059] | 10 | 23 | 0 | 0 | 3 | 0 | 0 | 0 | 7 | 0 | 0 | 19 | 0 | 0 | 1 | 0 | 35 | 0 | 3 | 0 |
| CS(=O)(=O)Cc1ccc(Nc2nccc(-c3c(-c4cccc(NC(=O)C5CCCCC5)c4)nn4ncccc34)n2)cc1 [GSK350559] | 0 | 14 | 7 | 14 | 68 | 0 | 12 | 32 | 20 | 42 | 24 | 3 | 25 | 6 | 0 | 0 | 16 | 43 | 43 | 49 |
| CNC(=O)c1ccc(C)c(-n2c(C)cc(OCc3ccc(F)cc3F)c(Br)c2=O)c1 | 0 | 0 | 0 | 0 | 0 | 0 | 0 | 0 | 6 | 0 | 0 | 0 | 0 | 0 | 0 | 0 | 0 | 0 | 0 | 100 |
| CNc1nc(-c2ccc3c(N)n[nH]c3c2)cc(N2C[C@@H](C(=O)Nc3ccccc3)CC[C@H]2C)n1 [GSK2298859] | 0 | 18 | 0 | 0 | 11 | 0 | 0 | 24 | 0 | 0 | 0 | 0 | 8 | 12 | 0 | 0 | 0 | 0 | 2 | 15 |
